Screening results from PubChem.
Dicer processing: blocks human Dicer maturation of pre-miR-21; z-score at 25 µM; Q9UPY3; 6% of 47,000 active; cat-ELCCA pre-miR-21 Dicer processing, chemiluminescence; hits give high values; in the data active = z-score above about 3, passing the limit was not always enough;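 note: plate controls were vehicle for no effect and no enzyme for full effect; higher signal means more uncleaved substrate so more Dicer inhibition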
An asterisk follows results filed as active. Only a selection was taken, and hits are over-represented in it overall.

Screening CCn1cc(CNC(=O)c2cc3n(n2)C(C(F)(F)F)CC(c2ccco2)N3)c(C)n1 (stereo not drawn) returned Dicer processing 1.1.
Screening O=S(=O)(c1cc(Br)c(Br)s1)N1CCCCC1 returned Dicer processing 0.86.
`COc1cc(Cl)c(NS(=O)(=O)c2cc(C(F)(F)F)cc(C(F)(F)F)c2)c(OC)c1` gave Dicer processing 0.95.
Screening Cc1[nH]c2ccccc2c1C(=O)CSc1nnc(C)n1-c1ccccc1 returned Dicer processing 2.82.
`c1ccc(-c2nnc3c4cnn(-c5ccccc5)c4ncn23)cc1` gave Dicer processing 3.06*.
For CCSc1nc(N2CCCC2)c2c(c1C#N)CC(C)(C)OC2 the results were Dicer processing 1.91.
Cc1onc(-c2ccccc2)c1C(=O)NNC(=O)c1ccc(-n2c(C)ccc2C)cc1 was read as Dicer processing 3.07*.
COCCOC(=O)c1c(C)oc2ccc(OC)cc12 was read as Dicer processing 2.91.
Screening Cc1ccc(S(=O)(=O)N(C(=O)c2cccnc2)c2ccc3oc(=O)sc3c2)cc1 returned Dicer processing 4.97*.
Screening COc1cccc(C(O)c2nccn2C)c1OC (stereo not drawn) returned Dicer processing 3.14.
For COC(=O)CSc1c(Cl)cncc1Cl the results were Dicer processing -0.94.
Screening COc1ccc2c(c1)C(C)CC(C)(C)N2C(=O)CSc1nccc(C)n1 (stereo not drawn) returned Dicer processing 0.22.
For CC1CCC(C)(C)CN(c2ccc(C(F)(F)F)cc2[N+](=O)[O-])C1 (stereo not drawn) the results were Dicer processing -0.85.
Screening O=C1c2cccnc2C(=O)N1c1cccc(-c2nc3ccccc3o2)c1 returned Dicer processing 2.66.
`O=C(Nc1cc(Cl)cc(Cl)c1)Nc1csc(Cc2c(Cl)cccc2Cl)n1` gave Dicer processing 0.08.
`Cc1cc(C)c2nc(NCc3ccccc3O)sc2c1` gave Dicer processing 2.9.
Screening Cc1nn(-c2ccc(N3CCNCC3)nn2)c(=O)c2ccccc12 returned Dicer processing -1.09.
For O=C(Nc1ccc(O)cc1)c1cc2n(n1)C(C(F)(F)F)CC(c1ccco1)N2 (stereo not drawn) the results were Dicer processing 1.16.
Screening CCOC(=O)c1c(NC(=O)CCC(=O)O)sc2c1CCCC2=O returned Dicer processing 3.01*.
Screening CC(=O)[C@@]12OC(C)(c3ccccc3)O[C@@H]1C[C@H]1[C@@H]3CCC4=CC(=O)CC[C@]4(C)[C@H]3CC[C@@]12C (stereo partly drawn) returned Dicer processing -0.12.
Cc1ccc2oc(-c3ccc(Cl)c(N)c3)nc2c1 was read as Dicer processing 0.94.
Screening CC(C)(C)OC(=O)NCCNS(=O)(=O)c1ccc(N2C(=O)CC3(CCCC3)C2=O)c(Cl)c1 returned Dicer processing 0.1.
For Fc1ccccc1CN1CCN(CC2CC=CCC2)CC1 (stereo not drawn) the results were Dicer processing -0.94.
`Cc1cc2n(n1)C(c1ccc(N(C)C)cc1)Nc1c(C)cccc1-2` (stereo not drawn) gave Dicer processing 6.03*.
For CCCCN1COc2c(cc(Cl)c3cccnc23)C1 the results were Dicer processing -1.74.
`O=C1c2ccccc2S(=O)(=O)N1c1ccc(Cl)cc1` gave Dicer processing 1.27.
`CC1=C(C(=O)OC2CCCCC2)C(c2ccccc2OC(C)C)C2=C(CCCC2=O)N1` (stereo not drawn) gave Dicer processing 0.07.
Screening CCCc1cc2c(=O)c(-c3ccc4c(c3)OCCO4)coc2cc1O returned Dicer processing 0.45.
For Cn1c2c(c(=O)n(C)c1=O)C(c1cccc(OC(=O)c3ccccc3)c1)C1=C(N2)c2ccccc2C1=O (stereo not drawn) the results were Dicer processing 0.51.
CSc1nn(-c2ccccc2)c(-c2ccc(OC(F)(F)F)cc2)c1C#N was read as Dicer processing -3.29.
`N#Cc1cnc(SCc2ccc(Cl)cc2)nc1N` gave Dicer processing 0.28.
`COc1ccc(O)c(C2=Nc3ccccc3N=C(C(F)(F)F)C2)c1` gave Dicer processing 3.16*.
Cc1ccc(C(C2=C(O)CC(C)(C)CC2=O)C2C(=O)CC(C)(C)CC2=O)o1 (stereo not drawn) was read as Dicer processing -0.3.
`CCOC(=O)c1c(NC(=O)CCC(=O)OC)sc2c1CCC2` gave Dicer processing 1.06.
O=C1CCC(=O)N1CNc1ccc(Cl)cc1 was read as Dicer processing 3.97*.
COC(=O)COc1ccc2c(=O)c(Oc3ccccc3Br)c(C(F)(F)F)oc2c1 was read as Dicer processing 3.52*.
`CCOC(=O)Sc1ccc2ccccc2c1` gave Dicer processing -0.58.
O=C1CC(c2cccc(Cl)c2)Cc2nc3nc(C(F)(F)F)nn3cc21 (stereo not drawn) was read as Dicer processing 3.82*.
For N#C/C(=C\Nc1cnccn1)C(=O)c1cccs1 the results were Dicer processing 0.7.
For COC(=O)C1Cc2c([nH]c3ccccc23)C(c2ccccc2)N1 (stereo not drawn) the results were Dicer processing 0.69.
For COc1ccc(-c2cc(C(F)(F)F)n3nc(N)nc3n2)cc1 the results were Dicer processing 1.88.
ONC(=Nc1ccccc1)c1cccc(Cl)c1 was read as Dicer processing -1.71.
For C/C=C/C(=O)N(CC)c1ccccc1C the results were Dicer processing 3.57*.
For Cc1cc(C)c(S(=O)(=O)Nc2ccc(-c3cn4ccccc4n3)cc2)cc1C the results were Dicer processing 2.65.
Screening Cc1cc2n(n1)C(c1sccc1C)Nc1c(C)cccc1-2 (stereo not drawn) returned Dicer processing 0.5.
`O=C1C2C3C=CC(CC3)C2C(=O)N1Cc1ccccc1` (stereo not drawn) gave Dicer processing 0.77.
O=C1/C(=C/c2ccc(Cl)cc2)N=C(c2ccccc2)N1CCc1ccc(Cl)cc1 was read as Dicer processing 4.24*.
Screening CCC(C)OC(=O)C1=C(C)NC(=O)CC1c1ccccc1Br (stereo not drawn) returned Dicer processing -0.12.
Screening CCOC(=O)CSc1nc2sc3c(c2c(=O)n1-c1ccccc1)CCN(C)C3 returned Dicer processing 2.48.
CC(C)/C(=N\OC(=O)c1ccc([N+](=O)[O-])cc1)c1ccccc1 was read as Dicer processing 0.67.
`O=C1OC(c2ccc(Cl)cc2)Sc2ccccc21` (stereo not drawn) gave Dicer processing -0.64.
CSc1ncc(C#N)c2nc(-c3ccc(Cl)cc3)nn12 was read as Dicer processing -0.75.
CNc1ccccc1C(=O)NNc1ccc(Cl)cc1 was read as Dicer processing 1.07.
C=C1SC(Nc2cccc(Cl)c2)=NC1(CC)CC was read as Dicer processing -0.74.
For CNC(=S)NNc1ncccc1-n1cccc1 the results were Dicer processing -3.54.
`O=C(c1cnn2c1NC(c1ccc(Br)cc1)CC2C(F)(F)F)N1CCOCC1` (stereo not drawn) gave Dicer processing 4.22*.
Screening COc1ccc(CN(Cc2ccc(OC)cc2)C(=O)Nc2ccc(Cl)cc2)cc1 returned Dicer processing -0.18.
`Cc1cccc(N2C(=O)C3C4C=CC(C4)C3C2=O)n1` (stereo not drawn) gave Dicer processing -0.23.
